The record followed here is PubChem BioAssay (EPA / NIEHS).

SMILES strings stand for the structures. The source made the active and inactive calls. The calls were made as follows, unless noted: active = hit-call score of the fitted dose curve at least 0.9, where 1 is the maximum; inactive = score below 0.9.

System in the first experiment: not listed separately
Description: CCTE_Shafer_MEA_dev_network_spike_peak: CCTE's Neural Network Formation Assay for Mean Number of Electrodes in Network Spike, Shafer Lab (AID 2284049).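 As to AC50: fitted for loss of signal meaning fewer electrodes in network spikes than DMSO.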 The method, then:
CCTE_Shafer_MEA_dev assay is conducted using Axion Biosystems 48 well microelectrode array (MEA) plates and Maestro recording system. Each well of the MEA plate contains a grid of 16 microelectrodes embedded in the culture surface. Electrically active cells, such as neurons, can be cultured over the electrodes, and electrical activity in these cells can be recorded extracellularly. The spontaneous firing of neurons is captured from each electrode on a microsecond timescale providing both temporally and spatially precise data. […] The CCTE_Shafer_MEA_dev assay uses primary cultures of rat cortical neurons. Recordings are made on days post-plating 5, 7, 9 and 12. As these cultures mature over time, neural networks develop functional activity and form cohesive networks in which electrical activity can be highly coordinated. CCTE_Shafer_MEA_dev_network_spike_peak is 1 of 19 assay components of the CCTE_Shafer_MEA_dev assay. It measures the average number of electrodes participating at the peak of a network spike (the peak of a temporally-clustered group of action potential firing across multiple electrodes) during a recording in a microelectrode array (MEA) using Axion Biosystems Maestro 768 channel amplifier with the AxIS adaptive spike detector. To collapse across multiple recordings made on days post-plating 5, 7, 9 and 12, the trapezoidal area-under-the-curve of the component is calculated.Data from the assay component CCTE_Shafer_MEA_dev_network_spike_peak was analyzed into 1 assay endpoint. This assay endpoint, CCTE_Shafer_MEA_dev_network_spike_peak, was analyzed in the negative analysis fitting direction relative to DMSO as the negative control and baseline of activity. Using a type of functional reporter, gain or loss-of-signal activity can be used to understand electrical activity.
On the day prior to culture, each well was coated thoroughly with 150 uL of 0.05% polyethyleneimine (PEI, Sigma Cat P3143) in 50 mM HEPES (Sigma Cat H7523) at a pH of 8. The plate was incubated at 37C for one hour. PEI was rinsed out with 500 uL of sterile water three times. Plates were stored at 4C until the day of culture. This culture was plated at a seeding density of 1.5 x 10^5 cells/well on a 48-well MEA plate, prepared as described above. Cells were administered via a 25 uL media/laminin ([…]; Sigma Cat L2020-1MG) drop directly onto the microelectrode array, as adding the cells with the laminin results in better attachment than pre-coating with laminin. After 2 hours, an additional 475 uL of cortical media was added and the cells returned to the incubator. Exposure starts at day 0 of plating and is continued over twelve days of network development until the experiment is terminated. Cells are fed with fresh medium on DIV 5 and 9, following the recordings on those days. The entire volume of media in the well is exchanged and any vehicle or compound treatment is renewed. Complete details are found in OP-NHEERL/ISTD/SBB/TJS/2015-03-r0 (available on request, email shafer.tim@epa.gov). Measurement of the electrical activity is non-invasive, and recordings can be made from the same plate over multiple different days of the culture. In cortical neurons, this allows for the measurement of extracellular action potentials over the period during which networks form in the MEA plate.
Regarding `Clc1ccccc1C(c1ccccc1)(c1ccccc1)n1ccnc1`, the compound was classed as inactive.
In the case of `c1ccc2ccccc2c1`, the outcome was inactive.
For `Oc1ccccc1`, the result was inactive.
For `O=C1O[C@H]([C@@H](O)CO)C(O)=C1O`, the outcome was inactive.
Still for that read-out and setting: the value for `CC(C)(c1cc(Br)c(O)c(Br)c1)c1cc(Br)c(O)c(Br)c1` was “inactive”.
The AC50 is the concentration giving half of the maximal activity seen. Take `CC/C(=C(/CC)c1ccc(O)cc1)c1ccc(O)cc1`: the AC50 is 11.3 µM (active).
Consider `CN1C(=O)CC[C@H]1c1cccnc1`, for which the result was inactive.

The test system of another experiment is DIO2 (gene 1734). Description: CCTE_GLTED_hDIO2: CCTE's human Deiodinase 2 (DIO2) Inhibition Assay, Great Lakes Toxicology and Ecology Division (GLTED) Lab (AID 2284050; active = hit-call score of the fitted dose curve at least 0.9, where 1 is the maximum). In short, it runs like this:
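Readout: absorbance from Sandell-Kolthoff detection of free iodide released by human DIO2 during a 3 h incubation with chemical. Cell-free format, n=3; activity fitted relative to DMSO negative control.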
Consider `CN(C)c1ccc(C(=C2C=CC(=[N+](C)C)C=C2)c2ccc(N(C)C)cc2)cc1`, for which the half-maximal activity concentration (AC50) was 134 µM (active).
Same read-out and setting: the value for `CN(C)C(=O)C1(N2CCCCC2)CCN(CC[C@@]2(c3ccc(Cl)c(Cl)c3)CN(C(=O)c3ccccc3)CCO2)CC1` was 73.9 µM (active); that for `NC(=O)c1nc(-c2cccc(-c3cc(F)ccc3OCC(F)(F)C(F)(F)F)c2)n[nH]1` was 100 µM (active).
As to `CN1C(=O)N(c2ccccc2Br)Cc2cnc(Nc3ccc4c(c3)OCC(CO)O4)nc21` (stereo unspecified), the outcome was inactive.
As to `CCCCCCCCCCCC[N+](C)(C)C`, the AC50 was 96.4 µM (active).
Take `CCCCCCCCCCCCO`: the outcome was inactive.
Take `CC(C)(c1cc(Br)c(O)c(Br)c1)c1cc(Br)c(O)c(Br)c1`: the AC50 is 48.6 µM (active).
Regarding `CC(C)(C)c1csc(-c2cc3cc(OCc4ccccc4CC(=O)O)ccc3o2)n1`, the AC50 is 120 µM (active).
Same read-out and setting: to `NCc1cccc(C2CCN(C(=O)c3ccc(C#Cc4ccccc4F)o3)CC2)c1` belongs 30.6 µM (active); to `O=CCCCC=O`, 91.3 µM (active).
Turning to `CCCCCCCCOC(=O)c1cc(O)c(O)c(O)c1`, the AC50 is 143 µM (active).
On the same count and under the same terms, the value for `CCN(CC)C(=O)c1cc(S(=O)(=O)Cc2ccccc2)c(N2CCC(c3ccccc3)CC2)cc1N(CC)CCN(C)C` was 37 µM (active).
With `CC(C)(C)c1cc(/C=C2\SC(N)=NC2=O)cc(C(C)(C)C)c1O`, the AC50 was 30.3 µM (active).
On the same count and under the same terms, to `CCOC(=O)O[C@H](C)OC(=O)c1ccc2c(c1)cc(C(=O)NC1CCN(C(C)C)CC1)n2Cc1cc(-c2ccc(Cl)s2)on1` belongs 45.2 µM (active); to `OC12N=C(c3ccccc3)SC1Cc1cc(Cl)ccc12` (stereo unspecified), 72.5 µM (active); to `CN(C[C@@H](CC[N+]12CCC(C3CCCCC3)(CC1)CC2)c1ccc(Cl)c(Cl)c1)C(=O)c1cc(C(F)(F)F)cc(C(F)(F)F)c1`, 37.8 µM (active).

System in a further experiment: not listed separately
Description: CCTE_Shafer_MEA_dev_spike_duration_mean: CCTE's Neural Network Formation Assay for Mean Spike Duration, Shafer Lab (AID 2284051).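 Also: mean network spike duration pooled as area under curve over DIV 5 to 12 recordings.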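 As to AC50: potency for a decrease in mean network spike duration versus DMSO.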 An outline of the steps:
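Primary rat cortical neurons on 16-electrode MEA wells (PEI-coated, laminin in plating drop), exposed from plating through DIV 12 with compound renewed at DIV 5 and 9. Mean network-spike duration recorded DIV 5, 7, 9, 12; trapezoidal AUC across days, DMSO baseline.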
Turning to `Clc1ccccc1C(c1ccccc1)(c1ccccc1)n1ccnc1`, the call was inactive.
The same measure, in the same setting: to `c1ccc2ccccc2c1` belongs “inactive”; to `Oc1ccccc1`, “inactive”.
For the compound `O=C1O[C@H]([C@@H](O)CO)C(O)=C1O`, the compound was called inactive.
In the case of `CC(C)(c1cc(Br)c(O)c(Br)c1)c1cc(Br)c(O)c(Br)c1`, the call was inactive.
As to `CC/C(=C(/CC)c1ccc(O)cc1)c1ccc(O)cc1`, the AC50 is 15 µM (active).
Regarding `CN1C(=O)CC[C@H]1c1cccnc1`, the outcome was inactive.

System in a further experiment: not listed separately
In words: CCTE_Shafer_MEA_dev_network_spike_duration_std: CCTE's Neural Network Formation Assay for Standard Deviation of Network Spike Duration, Shafer Lab (AID 2284052).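 Also: hits are decreases in network spike duration SD versus DMSO vehicle.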 In short, it runs like this: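 Primary rat cortical neurons on PEI-coated 16-electrode MEA wells, exposed from plating day 0 through day 12 with compound renewed at DIV 5 and 9. Network spike duration SD recorded on days 5, 7, 9, 12, collapsed as trapezoidal AUC; loss-of-signal fit versus DMSO.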
For `Clc1ccccc1C(c1ccccc1)(c1ccccc1)n1ccnc1`, the outcome was inactive.
Still for that read-out and setting: the value for `c1ccc2ccccc2c1` was “inactive”.
The same measure, in the same setting: the value for `Oc1ccccc1` was “inactive”; that for `O=C1O[C@H]([C@@H](O)CO)C(O)=C1O` was “inactive”.
Regarding `CC(C)(c1cc(Br)c(O)c(Br)c1)c1cc(Br)c(O)c(Br)c1`, the compound was classed as inactive.
In the case of `CC/C(=C(/CC)c1ccc(O)cc1)c1ccc(O)cc1`, the result was inactive.
With `CN1C(=O)CC[C@H]1c1cccnc1`, the compound was called inactive.

System in the next experiment: not listed separately
Description: CCTE_Shafer_MEA_dev_per_network_spike_spike_number_mean: CCTE's Neural Network Formation Assay for Mean Number of Spikes in a Network Spike, Shafer Lab (AID 2284053).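 As to AC50: fitted as decrease in spikes per network spike relative to DMSO.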 In short, it runs like this: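 Primary rat cortical neurons on 48-well, 16-electrode MEA plates were exposed from plating to DIV 12, with dosing renewed on DIV 5 and 9. Spikes per network spike (0.05 s peak window) were recorded on DIV 5, 7, 9 and 12 and collapsed as trapezoidal AUC versus DMSO.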
Regarding `Clc1ccccc1C(c1ccccc1)(c1ccccc1)n1ccnc1`, the compound was called inactive.
On the same count and under the same terms, the value for `c1ccc2ccccc2c1` was “inactive”; that for `Oc1ccccc1` was “inactive”.
`O=C1O[C@H]([C@@H](O)CO)C(O)=C1O`: the result was inactive.
With `CC(C)(c1cc(Br)c(O)c(Br)c1)c1cc(Br)c(O)c(Br)c1`, the call was inactive.
With `CC/C(=C(/CC)c1ccc(O)cc1)c1ccc(O)cc1`, the AC50 is 5.65 µM (active).
In the case of `CN1C(=O)CC[C@H]1c1cccnc1`, the result was inactive.

System in another experiment: not listed separately
In words: CCTE_Shafer_MEA_dev_per_network_spike_spike_percent: CCTE's Neural Network Formation Assay for Percent of Spikes in a Network Spike, Shafer Lab (AID 2284054). An outline of the steps: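 Metric: fraction of spikes falling in a 0.05 s window at network-spike peaks. Recordings were made on days 5, 7, 9 and 12 and collapsed by trapezoidal AUC. Cultures were rat cortical neurons on MEA plates, dosed continuously from plating, re-dosed at media changes.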
As for `Clc1ccccc1C(c1ccccc1)(c1ccccc1)n1ccnc1`, the outcome was inactive.
Consider `c1ccc2ccccc2c1`, for which the compound was called inactive.
Still for that read-out and setting: the value for `Oc1ccccc1` was “inactive”; that for `CC(C)(c1cc(Br)c(O)c(Br)c1)c1cc(Br)c(O)c(Br)c1` was “inactive”.
`CC/C(=C(/CC)c1ccc(O)cc1)c1ccc(O)cc1`: the AC50 was 3.87 µM (active).
In the case of `CN1C(=O)CC[C@H]1c1cccnc1`, the outcome was inactive.

In a further experiment the test system is DIO3 (gene 1735). Description: CCTE_GLTED_hDIO3: CCTE's human Deiodinase 3 (DIO3) Inhibition Assay, Great Lakes Toxicology and Ecology Division (GLTED) Lab (AID 2284055; active = hit-call score of the fitted dose curve at least 0.9, where 1 is the maximum;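 as to AC50: potency is for inhibition seen as loss of released iodide signal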). An outline of the steps:
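hDIO3 (adenovirus-expressed) + test chemical, 3 h incubation; free iodide quantified by Sandell-Kolthoff reaction, absorbance read-out. DMSO negative control, n=3.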
Consider `CN(C)c1ccc(C(=C2C=CC(=[N+](C)C)C=C2)c2ccc(N(C)C)cc2)cc1`, for which the AC50 is 22.6 µM (active).
Regarding `CN(C)C(=O)C1(N2CCCCC2)CCN(CC[C@@]2(c3ccc(Cl)c(Cl)c3)CN(C(=O)c3ccccc3)CCO2)CC1`, the compound was called inactive.
Take `NC(=O)c1nc(-c2cccc(-c3cc(F)ccc3OCC(F)(F)C(F)(F)F)c2)n[nH]1`: the AC50 was 182 µM (active).
As to `CCCCCCCCCCCC[N+](C)(C)C`, the AC50 was 119 µM (active).
With `CCCCCCCCCCCCO`, the AC50 was 82.6 µM (active).
For `CC(C)(c1cc(Br)c(O)c(Br)c1)c1cc(Br)c(O)c(Br)c1`, the AC50 was 37.8 µM (active).
For `CC(C)(C)c1csc(-c2cc3cc(OCc4ccccc4CC(=O)O)ccc3o2)n1`, the AC50 is 148 µM (active).
As to `CCCCCCCCCCCO`, the AC50 was 152 µM (active).
On the same count and under the same terms, to `NCc1cccc(C2CCN(C(=O)c3ccc(C#Cc4ccccc4F)o3)CC2)c1` belongs 23.3 µM (active); to `O=CCCCC=O`, 9.03 µM (active); to `CCCCCCCCOC(=O)c1cc(O)c(O)c(O)c1`, 76.5 µM (active).
Same read-out and setting: the value for `CCN(CC)C(=O)c1cc(S(=O)(=O)Cc2ccccc2)c(N2CCC(c3ccccc3)CC2)cc1N(CC)CCN(C)C` was 53.4 µM (active); that for `CC(C)(C)c1cc(/C=C2\SC(N)=NC2=O)cc(C(C)(C)C)c1O` was 19.9 µM (active).
Consider `CCOC(=O)O[C@H](C)OC(=O)c1ccc2c(c1)cc(C(=O)NC1CCN(C(C)C)CC1)n2Cc1cc(-c2ccc(Cl)s2)on1`, for which the AC50 is 1.16 µM (active).
The same measure, in the same setting: to `OC12N=C(c3ccccc3)SC1Cc1cc(Cl)ccc12` (stereo unspecified) belongs 86.5 µM (active); to `CN(C[C@@H](CC[N+]12CCC(C3CCCCC3)(CC1)CC2)c1ccc(Cl)c(Cl)c1)C(=O)c1cc(C(F)(F)F)cc(C(F)(F)F)c1`, 81.9 µM (active).
